Compound activity from PubChem BioAssay.
Not all results are given here.
aSyn UTR act: Activators via SNCA 5'UTR binding, MLPCN; alpha-synuclein 5'UTR reporter, activators screen; activity score, % (tested at 7.5 µM), hits read low; 300,000 tested, 7.1% active; in the data active = activity score below about -60%
* = called active by the depositor.

CCOc1ccc(-c2nnc(-c3ccncc3)o2)cc1 was read as aSyn UTR act -63*.
Screening C#CCn1cc(/C=N/Nc2nc3ccccc3[nH]2)c2ccccc21 returned aSyn UTR act -383*.
Screening COc1cc(/C=N/NS(=O)(=O)c2ccc(C)cc2)ccc1OCc1ccc(C(=O)O)cc1 returned aSyn UTR act 84.
For CCCC(=O)NC(c1ccccc1Cl)c1ccc2cccnc2c1O (stereo unspecified) the results were aSyn UTR act 68.
Screening O=C(O)c1ccccc1-c1csc(-c2ccccc2)n1 returned aSyn UTR act -118*.
Screening O=C(Nc1cc(Cl)ccc1-n1cncn1)c1ccc([N+](=O)[O-])o1 returned aSyn UTR act -70*.
Screening Cc1ccc(NC(=O)c2noc3c2CCC3)cc1C returned aSyn UTR act -75*.
For COc1nc(NCCN2CCOCC2)nc(Nc2ccccc2)n1 the results were aSyn UTR act -101*.
For CCN(CC)c1ccc2cc(-c3nc4ccccc4n3C)c(=O)oc2c1 the results were aSyn UTR act -226*.
Screening O=Nc1c(-c2c(O)[nH]c3cc(Br)ccc23)[nH]c2ccccc12 returned aSyn UTR act 77.
For Cc1cc(/C=C\c2ccccc2)nc2ccccc12 the results were aSyn UTR act -216*.
`O=C(N/N=C/c1sc(N2CCOCC2)nc1-c1ccccc1)c1cccc(S(=O)(=O)N2CCCC2)c1` gave aSyn UTR act 99.
For COc1ccc(Cc2nc(-c3cccs3)no2)cc1 the results were aSyn UTR act -115*.
O=C(CSc1ncc(-c2ccc(F)cc2)n1Cc1ccco1)Nc1ccc2c(c1)OCO2 was read as aSyn UTR act -150*.
COC(CN(C(=O)CCl)C(C(=O)NC1CCCCC1)c1ccccc1C)OC (stereo unspecified) was read as aSyn UTR act -71*.
O=C(Nc1nnc(S(=O)(=O)N2CCN(c3ccc(F)cc3)CC2)s1)c1ccccc1 was read as aSyn UTR act -63*.
Cc1ccsc1/C=N/Nc1ncnc2nc[nH]c12 was read as aSyn UTR act -90*.
Cc1ccc(CSc2nnc(SCC(=O)N/N=C/C=C/c3ccccc3[N+](=O)[O-])s2)cc1 was read as aSyn UTR act 89.
CCOC(=O)Cc1cc(-c2ccc(F)cc2)nc2ccc3ccccc3c12 was read as aSyn UTR act -63*.
Cn1c(NC(=O)c2cccnc2)nc2ccccc21 was read as aSyn UTR act -101*.
Screening C/C(=N\NC(=O)COc1ccccc1F)c1cc2ccccc2o1 returned aSyn UTR act -133*.
Cc1ccc(NC(=O)C2CC2c2ccccc2)c([N+](=O)[O-])c1 (stereo unspecified) was read as aSyn UTR act -88*.
Screening Cc1sc(NC(=O)CCCC(=O)O)c(C(N)=O)c1-c1ccccc1 returned aSyn UTR act 52.
Cc1csc(NC(=O)c2cccs2)n1 was read as aSyn UTR act -112*.
For O=C(Nc1ccc(-c2cn3c(n2)SCC3)cc1)c1ccco1 the results were aSyn UTR act -170*.
NC(=O)c1ccc(CSc2nc3ccccc3s2)cc1 was read as aSyn UTR act -101*.
Screening CCOC(=O)c1sc(NC(=O)c2sccc2C)cc1C returned aSyn UTR act -82*.
For CCC(=O)Oc1ccc(C(=O)Nc2ccc([N+](=O)[O-])cc2)cc1 the results were aSyn UTR act -170*.
CCCCOc1ccc(C(=S)N2CCC(C(N)=O)CC2)cc1 was read as aSyn UTR act -86*.
For Cc1cc(C(=O)Nc2ccc3c(c2)OCO3)cs1 the results were aSyn UTR act -233*.
For COc1ccc(NC(=O)c2ccc3nc(C)sc3c2)cc1 the results were aSyn UTR act -124*.
Screening COc1ccc(CC(=O)O/N=C(\N)c2ccc(OC)cc2)cc1 returned aSyn UTR act -86*.
Screening COc1cccc(NC(=O)C(=O)N/N=C(\C)CC(=O)Nc2ccc(NC(C)=O)cc2)c1 returned aSyn UTR act -196*.
`O=c1cc(N2CCN(c3ccc(F)cc3)CC2)[nH]c(=O)n1C1CCCCC1` gave aSyn UTR act -107*.
For CC(=O)Nc1ccc(/C=C/c2nc3ccccc3[nH]c2=O)cc1 the results were aSyn UTR act -83*.
For CCOC(=O)c1sc(NC(=O)C(C)(C)C)cc1C the results were aSyn UTR act -166*.
Screening FC(F)Oc1ccc(NC(=S)N2CCc3ccccc32)cc1 returned aSyn UTR act -133*.
Cn1c(-c2ccc(F)cc2)cnc1NCc1ccccc1F was read as aSyn UTR act -66*.
Screening O=C(Nc1ccccc1Cl)c1cccs1 returned aSyn UTR act -71*.
For C/C(=N\Nc1nncc2ccccc12)c1ccc(C(C)(C)C)cc1 the results were aSyn UTR act -84*.
Screening Cc1ccc(NC(=O)c2ccccc2Cl)c(Cl)c1 returned aSyn UTR act -83*.
For Cc1ccccc1NC(=O)c1ccccc1O the results were aSyn UTR act -118*.
`CCN(c1ccccc1)c1ncnc2c1cnn2-c1ccccc1` gave aSyn UTR act -150*.
`CCOC(=O)Cc1cc(-c2ccc(O)cc2)nc2ccc3ccccc3c12` gave aSyn UTR act -80*.
O=C(CSc1nnc2ccccn12)c1ccc(Cl)cc1 was read as aSyn UTR act -67*.
`Cc1cc(CN(C)C(=O)c2ccc3nc(Cc4ccccc4F)oc3c2)on1` gave aSyn UTR act -62*.
`Cn1c(C(=O)Nc2ccc3c(c2)OCO3)cc2sccc21` gave aSyn UTR act -245*.
For O=C(N/N=C/c1cc(Br)ccc1O)C(=O)Nc1ccccc1OC(F)(F)C(F)F the results were aSyn UTR act 82.
`Cc1ccc2nc(-c3ccc(NC(=O)C(C)N4C(=O)c5ccccc5C4=O)cc3)sc2c1` (stereo unspecified) gave aSyn UTR act -102*.
Screening O=C(Nc1cccc(-c2csc(Nc3ccccc3)n2)c1)c1cc([N+](=O)[O-])cc(C(F)(F)F)c1 returned aSyn UTR act -87*.
`COc1ccc(N/C=C\C(=O)c2ccc3ccccc3c2)cc1` gave aSyn UTR act -212*.
For CC(=O)Nc1nc(-c2ccc3c(c2)OCO3)cs1 the results were aSyn UTR act -130*.
Screening CCN(CC)CCNC(=O)c1cc2c(=O)n(C)c3ccccc3c2s1 returned aSyn UTR act -70*.
Screening O=C(Nc1cccc(F)c1)c1ccc(CSc2ccccc2)o1 returned aSyn UTR act -121*.
For O=C(Nc1ccc(Oc2c(F)c(F)c(F)c(F)c2F)cc1)OC1CCN2Cc3ccccc3N=C12 (stereo unspecified) the results were aSyn UTR act 104.
Screening Cc1ccc2nc(-c3ccc(NC(=O)CCN4C(=O)c5ccccc5C4=O)cc3)sc2c1 returned aSyn UTR act -171*.
For CC1CCC/C(=C\Nc2ccc3c(c2)OCO3)C1=O (stereo unspecified) the results were aSyn UTR act -119*.
Screening COc1ccc(OCCCC(=O)Nc2ccc3c(c2)OCCO3)cc1 returned aSyn UTR act -132*.
Screening Cc1ccc(CNc2ccc3c(c2)ncn3C(C)C)cc1 returned aSyn UTR act -144*.
Screening O=C(NC1CCCCCC1)c1cccs1 returned aSyn UTR act -81*.
CCC1CCc2c(sc(NC(=O)c3ccco3)c2C(N)=O)C1 (stereo unspecified) was read as aSyn UTR act -246*.
Screening C/C(=N\Nc1cccc2cccnc12)c1ccc(C)cc1 returned aSyn UTR act -170*.
`O=C(Nc1ccc(Cl)cc1Cl)c1ccc(Br)o1` gave aSyn UTR act -124*.
Screening O=C(c1cc(-c2ccc(Cl)cc2Cl)on1)N1CCOCC1 returned aSyn UTR act 80.
Screening CN(C)c1ccc(NC(=O)Nc2csc3ccccc23)cc1 returned aSyn UTR act -141*.
Screening O=C1CC(c2ccccc2F)c2cc3c(cc2N1)CCC3 (stereo unspecified) returned aSyn UTR act 65.
O=C(/C=C/c1cccc(O)c1)c1ccc(N2CCOCC2)cc1 was read as aSyn UTR act -182*.
O=C1C(C=Nc2ccccc2)=C(O)c2ccccc21 was read as aSyn UTR act -78*.
